Source: PubChem BioAssay (The Scripps Research Institute Molecular Screening Center)
Rows were chosen to be rich in hits. Some 4.6% of all compounds tested hit in one or more screens of this group.
ssDAF-12 act = S. stercoralis DAF-12 activation, primary screen; 370,000 compounds, 1% hits; AID 652126; HEK293 ssDAF-12/GRIP1 lit1-tk-luc reporter, luminescence; % of 3 µM dafachronic acid response; activation, % at 6.8 µM;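 active = activation above the mean over all tested compounds plus 3 SD, cut at about 0.9% in these data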
DAX1 inh-1 = inhibitors of DAX1 repression of SF-1 activated StAR promoter; 370,000 compounds, 1.1% hits; HEK293T StAR-luciferase reporter, SF-1/DAX-1 repression relief; inhibition, % at 6.8 µM;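 active = inhibition above the mean over all tested compounds plus 3 SD, cut at about 3.6% in these data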;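 also: higher inhibition means more luminescence from relief of DAX-1 repression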
hcDAF12 agonist = H. contortus DAF-12 activation, primary screen; HEK293 hcDAF-12 lit1-tk-luc reporter, luminescence; 0% DMSO, 100% Δ7-dafachronic acid; activation, % at 6.8 µM; 370,000 compounds, 1.4% hits;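 active = activation above the mean of all tested compounds plus 3 SD, cut at about 5.5% in these data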
DAX1 inh-2 = NR0B1 (DAX1) inhibition; P51843; HEK293 Gal4-DAX1 luciferase reporter, luminescence; inhibition, % at 6.75 µM; 340,000 compounds, 0.99% hits; AID 504766;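 active = inhibition above the mean over all tested compounds plus 3 SD, cut at about 4.2% in these data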;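 also: inhibition shows as a rise in luminescence from relieved DAX1 repression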
Target sequence (P51843 207-470 limits assumed): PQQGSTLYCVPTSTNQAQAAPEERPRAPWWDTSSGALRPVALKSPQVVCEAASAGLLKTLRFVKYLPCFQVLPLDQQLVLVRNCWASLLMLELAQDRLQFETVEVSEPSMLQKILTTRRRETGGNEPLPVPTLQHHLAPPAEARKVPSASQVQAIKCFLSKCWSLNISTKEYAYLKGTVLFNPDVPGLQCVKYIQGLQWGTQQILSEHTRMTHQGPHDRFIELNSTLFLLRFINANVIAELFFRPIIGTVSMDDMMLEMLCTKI
hgDAF12 agonist = agonists of H. glycines DAF-12 nuclear receptor | HEK293 GAL4-hgDAF12 UAS-luciferase reporter, agonist luminescence; normalized to butyrate control | activation, % at 6.8 µM | 370,000 compounds, 1.8% hits;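 active = activation above a cutoff set at the mean of all screened compounds plus 3 SD, cut at about 10% in these data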
Wee1 degr inh = blocks degradation of human Wee1 kinase | 220,000 compounds, 1.2% hits | reporter increase, % at 5 µM | HeLa Luc-Wee1K328M stability, luciferase luminescence; 100% = proteasome inhibitor MG132 effect | P30291;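 active = activation above the mean of all tested compounds plus 3 SD, set per screening run, cut at about 8.8% in these data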;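 also: cells exposed to compound for 20 h before luminescence read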
A number is an active result; - = inactive; . = no result given.

SMILES	ssDAF-12 act	DAX1 inh-1	hcDAF12 agonist	DAX1 inh-2	hgDAF12 agonist	Wee1 degr inh
C=CCNC(=O)c1c(Cl)cnn1-c1ccc(C)cc1	-	-	-	.	12	9.2
COc1cc(OC)nc(C(NC(=O)C2CCN(Cc3c[nH]c4ccccc34)CC2)c2ccc(Cl)cc2)n1 (centres undefined)	-	-	-	.	-	.
CCNC(=O)c1ccc(CSc2ccc(Cl)cc2)cc1	-	-	-	-	-	-
CCc1ccc(C(=O)NNC(=O)CCc2nc3ccccc3c(=O)[nH]2)cc1	-	3.6	-	-	-	.
Cc1ccc(-n2nc(C)c(=O)c(-c3ccccc3)c2NC(=O)c2cccs2)cc1	-	-	-	5.5	-	-
COc1ccc(OC)c(NC(=O)c2ccc(NC(C)=O)cc2)c1	-	-	-	-	-	-
CCc1cccc(NC2c3ccccc3C(=O)N2c2ccc(C)cn2)c1 (centres undefined)	-	-	-	-	12	-
CC1CCC(NC(=O)CCNC(=O)c2ccc(Br)cc2)CC1 (centres undefined)	-	4.3	-	-	-	.
c1ccc2c(-c3cn4ccccc4n3)c[nH]c2c1	.	.	.	.	.	-
Cc1nn(C)cc1NC(=O)C[C@H]1CC[C@H]2[C@@H](COc3ccc(NC(=O)Nc4ccccc4)cc3C(=O)N2C)O1	-	-	-	.	-	.
O=C(CCC(=O)N1CCN(S(=O)(=O)c2ccc(Cl)cc2)CC1)Nc1ccc2ccccc2c1	-	-	-	-	-	10.4
COc1ccc(OC)c(NC(=O)Nc2nc(C(C)N)cs2)c1 (centres undefined)	-	-	-	.	-	.
O=C(COc1ccccc1Cl)c1ccc2c(c1)CCCC2	-	-	-	-	12.1	-
O=C(Nc1ccc(Br)cc1)N1CCCC(O)C1 (centres undefined)	-	-	-	-	-	-
CN1C(=O)c2ccccc2C(C(=O)O)C1c1cn(C)c2ccccc12 (centres undefined)	-	-	5.9	-	-	-
Cc1cc(OCC(=O)OCC(=O)NC2CCCCCC2)ccc1Cl	-	-	-	-	-	.
Cc1nn(-c2ccccc2)c(Cl)c1/C=C(/CC(=O)O)c1nc2ccccc2s1	-	-	-	-	-	.
C=C1c2ccccc2O[C@H](C(=O)OCC)[C@@H]1C1CCCCC1	-	4.1	-	-	-	.
O=C(Nc1cccnc1)c1cc(-c2ccc(Cl)cc2Cl)on1	-	-	-	6.7	-	.
CCN(CC)C(=O)C1=C(C)N(Cc2ccc(OC)cc2)C(=O)C(CC(=O)NCCCN(C)C)C1 (centres undefined)	-	-	-	-	-	.
COc1cc(C(=O)OCC(=O)Nc2ccccc2C(=O)NC2CC2)c([N+](=O)[O-])cc1OC	-	-	-	-	-	.
CC1(C)CNC(=S)N1Cc1ccccc1	-	-	-	4.3	-	.
O=C(O)c1ccccc1NN=C1CCCCC1	-	-	-	-	-	9.8
Cc1cccc(CSc2ccc(S(=O)(=O)N3CCCC3)cn2)c1	-	-	-	-	-	.
C=CCN(CC=C)C(=O)C1CCN(S(=O)(=O)c2ccc(N3CCCC3=O)cc2)CC1	-	-	-	-	-	.
SMILES	ssDAF-12 act	DAX1 inh-1	hcDAF12 agonist	DAX1 inh-2	hgDAF12 agonist	Wee1 degr inh
O=C(C1CCCN(S(=O)(=O)c2ccc([N+](=O)[O-])cc2)C1)N1CCN(Cc2ccccc2)CC1 (centres undefined)	-	-	-	.	-	.
COc1oc(-c2ccccc2)nc1C(F)(F)F	-	-	-	4.3	-	-
CC(C)Sc1nc2ccccc2[nH]1	-	-	-	-	-	-
O=C(NCCNc1ccc([N+](=O)[O-])cc1)c1cccc(Br)c1	-	-	-	-	-	9.4
CCN(Cc1nc(-c2cccc(Cl)c2)no1)CC1CCCO1 (centres undefined)	-	-	-	-	-	-
CN(N=Cc1ccccc1)C(=S)Nc1ccccc1	-	-	-	-	-	.
COc1ccc(C2SCC(C(=O)O)N2C(C)=O)cc1OC (centres undefined)	-	-	-	8.4	-	-
O=C1c2ccccc2NC(c2ccco2)N1O (centres undefined)	-	-	-	4.4	-	-
Cc1ccc([C@H]2C[C@H](O)[C@@H](n3cc(C4CC4)nn3)CN2Cc2cccs2)cc1	-	-	-	-	-	.
CCn1c(CC(=O)Nc2ccc(Cl)cc2)nnc1SCC(=O)N1CCOCC1	-	-	-	-	-	.
CC(=O)c1cccc(NC(=O)c2cc(-c3ccncc3)nc3ccccc23)c1	-	-	-	-	-	.
COc1ccc(CN(C)C(=O)/C=C/[C@H]2O[C@@H](n3cc(C)c(=O)[nH]c3=O)C[C@@H]2O)cc1OC	-	-	-	.	-	.
O=S(=O)(c1ccc(F)cc1)N1CCCc2nc(-c3ccc(Br)cc3)ccc21	-	-	-	.	-	.
O=C1CC(c2ccc(S(=O)(=O)NCc3ccccc3)cc2)CN1 (centres undefined)	-	-	-	5.6	-	-
COc1ccc(-c2nn(-c3ccccc3)cc2/C=C2/SC(=S)N(CCC(=O)O)C2=O)cc1	-	-	-	-	-	.
CCCCCC(=O)OCc1ccc(C2=CC(=O)CC(C)(C)C2=O)cc1	-	4.2	-	-	-	.
O=C(Nc1cccc(Cl)c1)c1ccccc1	-	-	-	-	-	.
CC1=CC(c2ccccc2)n2nc(N3C(=O)c4ccccc4C3=O)nc2N1 (centres undefined)	-	-	-	-	-	-
Cc1cc2c(cc1C)C(=O)C(=O)N2	-	-	-	-	-	.
O=C(c1cccs1)N1CCC(c2ccccc2)C1 (centres undefined)	-	-	-	-	12.1	-
Cc1c(S(=O)(=O)N2CCCCC2)c(=O)n(C)c(=O)n1C	-	-	-	4.3	-	.
O=C1/C(=C\c2cccnc2)CCc2ccccc21	-	-	-	-	12	-
COC(=O)[C@]1(CNC(C)=O)CC(=O)N(C)[C@@H]1c1ccccc1	-	-	-	.	-	.
O=C1/C(=C\c2ccc([N+](=O)[O-])cc2)CCc2ccccc21	-	-	-	-	11	-
CCOc1ccc2nc(-c3ccccc3)[nH]c2c1	-	-	-	-	12	-
O=C(Nc1ccc(NC(=O)c2cccnc2Cl)cc1)c1cccc(Cl)c1	-	-	-	-	-	.
Cc1cc(C)cc(OCC(=O)OCC(=O)NC2CCCCCCC2)c1	-	4.3	-	-	-	.
CC(C)n1nnnc1C1c2ccccc2C(=O)N1Cc1cccc(F)c1 (centres undefined)	-	3.8	-	.	-	.
COc1ccc(/C=C/C(=O)OCC(=O)Nc2cccc(S(=O)(=O)NC3=NCCCCC3)c2)cc1	-	-	-	-	-	.
COc1ccc(S(=O)(=O)N2CCCCC2)cc1NC(=O)C1CC1(Cl)Cl (centres undefined)	-	-	-	-	-	.
